From the supplement of paper PMC6555819

System: PPARa:RXRa (NR concentration 270 nM, RXRa partner concentration 90 nM)
Test: PBM binding z-score (relative to random genomic background probes); higher = stronger binding; sequences stand for … in GC…GCGATTGACAGCGTAGAATGAAGG
Outline: (§1)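 Random background probes are the reference for binding z-scores. These scores derive from regression-normalized fluorescence on custom Agilent 4×180K protein-binding microarrays incubated 1 h with ligand-free nuclear receptor dimers. Binding was detected with antibodies against each partner (one per run).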

Row | Sequence | PBM binding z-score
1 | TCTATTTGTTGAAGGGCAACCGACGAGTCCGTTT | 0.93
2 | AGAACGAGGGCTCGCTGAGTTGATAGCAGAGTAG | -0.747
3 | GATACAGGGTAAAGGCCAGAGTACGCGTATTGAT | 2.46
4 | CCGACTGGGCCAAGGTCATTGATCAGTCAAAGCA | 3.83
5 | CTTCAAAGTTCAACTAAGGTAACGTAAAGCACGC | 5.12
6 | GCTATCAGTTGAAAGGGCAACCGAATGATTCTCG | 1.99
7 | ATCTCTAGGTAAAAGTTCCGTGAATCCCGAGGAT | 1.5
8 | TCGAGTAGGTTGGTCGGGGCATTCAGCCAACATA | 0.0379
9 | AGAATGATGTTACCAAAGATCAGGGAAACGCTTG | -0.0184
10 | CCTACTGGGCCAAACAGGTCATTGATGCCGATAA | 2.56
11 | CCTACTTGGCCATCAGGTCATTGATATCAACGTT | 2.12
12 | CCTTACGGGTCAAGGTTAAAGCACGGGTGGTACG | 5.08
13 | TCTAGATGGTCACGGAGGTCACACACGACGGGTA | 4.04
14 | CAAACTAGGGCAAGAGGTCAAAGTCCGCTTCCCG | 5.74
15 | TCTTGTAGATCAGCAGGTTAAGAAAGCTGGCCAA | 0.684
16 | ATCGGAAGGTCGAAGGTGAGTATACCCACCCGAA | 3.18
17 | CCTTACGGGTCACGAGGATATAGCACGACGAGCG | 5.81
18 | TCTTGTAGATCAACAGGAGGTTAGGAAAGATCGA | 0.641
19 | CCTTACGGGTCACTGACGGGTTATAGCATTTGGA | 4.67
20 | TCTGATAGGTCAACGATGGTCAGCTAATCTGCTA | 4.76

Row | Sequence | PBM binding z-score
21 | CAAACTAGGTCACAGAGGTCATAGTCCGTGCGTA | 6.22
22 | TCTATTAGTTGAAGGGCAAACGACGAGTCCGTTT | 1.43
23 | ATATGTAGGTTATCGGGTCGTTCAGTTTGCGCAT | 3.79
24 | CCGACTGGGGCATACGGTTACCATAAGCCAGCCC | 0.556
25 | ACTCGGAGGACAAAGATCAGAGCTACGCCAGTGA | 0.399
26 | AGAATGAGGTTATACGTCGATCAGGGAAGAAAGT | 3.16
27 | AGAATGAGGTTAAGCTCAGGGAAACAGAATACAT | 3.77
28 | CGTCCAAGGTCATAGGAGGTCAGAGAAGACAGAT | 6.27
29 | CGTCAAAGTTCAATTAAGGTAACGTAAAGCACGC | 4.58
30 | CTCGAAAGGTCGTACTCAGGTGAGTATACCAAAC | 4.59
31 | CTCGAAAGGTCGATTGAGGTGAGTATACGGATAA | 4.12
32 | CTCGAAAGGTCGTGCTCAGGTGCGTATACCAAAC | 4.57
33 | ATCTCTAGGTAAGACTCAGTTCACTGAAGAACGC | 0.739
34 | CCTTACGCGTCACTGACAGGTTATAGCATTTGGA | 0.558
35 | TTACCAATGTGAAAGGTCGTTGATGCACGCCTTG | 3.26
36 | TAGCCTAGGTCATGCGGGCCAGAATAGTGTCGGC | 3.93
37 | CCTTACGAGTCACGAGGTTATAGCACGACGAGCG | 1.84
38 | AGAATGAGGTTATACGTAGAACAGGGAAGAAAGT | 3.07
39 | CCTGCTGGGCCATCAGGTCATTGATATCAACGTT | 1.73
40 | AGTCAAAGTTCACTAGCTAACGTAAGATTCAGCT | 3.91

System: PPARg:RXRa (NR concentration 180 nM, RXRa partner concentration 90 nM)
Test: as above
Outline: as §1

Row | Sequence | PBM binding z-score
41 | TCTATTTGTTGAAGGGCAACCGACGAGTCCGTTT | 0.0466
42 | AGAACGAGGGCTCGCTGAGTTGATAGCAGAGTAG | 0.239
43 | GATACAGGGTAAAGGCCAGAGTACGCGTATTGAT | 4.52
44 | CCGACTGGGCCAAGGTCATTGATCAGTCAAAGCA | 2.29
45 | CTTCAAAGTTCAACTAAGGTAACGTAAAGCACGC | 3.32
46 | GCTATCAGTTGAAAGGGCAACCGAATGATTCTCG | 1.65
47 | ATCTCTAGGTAAAAGTTCCGTGAATCCCGAGGAT | 2.36
48 | TCGAGTAGGTTGGTCGGGGCATTCAGCCAACATA | -0.696
49 | AGAATGATGTTACCAAAGATCAGGGAAACGCTTG | 0.652
50 | CCTACTGGGCCAAACAGGTCATTGATGCCGATAA | 1.79
51 | CCTACTTGGCCATCAGGTCATTGATATCAACGTT | 0.623
52 | CCTTACGGGTCAAGGTTAAAGCACGGGTGGTACG | 5.05
53 | TCTAGATGGTCACGGAGGTCACACACGACGGGTA | 3.59
54 | CAAACTAGGGCAAGAGGTCAAAGTCCGCTTCCCG | 8.05
55 | TCTTGTAGATCAGCAGGTTAAGAAAGCTGGCCAA | -0.446
56 | ATCGGAAGGTCGAAGGTGAGTATACCCACCCGAA | 3.05
57 | CCTTACGGGTCACGAGGATATAGCACGACGAGCG | 6.65
58 | TCTTGTAGATCAACAGGAGGTTAGGAAAGATCGA | -0.123
59 | CCTTACGGGTCACTGACGGGTTATAGCATTTGGA | 4.31
60 | TCTGATAGGTCAACGATGGTCAGCTAATCTGCTA | 3.47

Row | Sequence | PBM binding z-score
61 | CAAACTAGGTCACAGAGGTCATAGTCCGTGCGTA | 10
62 | TCTATTAGTTGAAGGGCAAACGACGAGTCCGTTT | 0.285
63 | ATATGTAGGTTATCGGGTCGTTCAGTTTGCGCAT | 5
64 | CCGACTGGGGCATACGGTTACCATAAGCCAGCCC | 1.47
65 | ACTCGGAGGACAAAGATCAGAGCTACGCCAGTGA | 1.61
66 | AGAATGAGGTTATACGTCGATCAGGGAAGAAAGT | 2.32
67 | AGAATGAGGTTAAGCTCAGGGAAACAGAATACAT | 2.4
68 | CGTCCAAGGTCATAGGAGGTCAGAGAAGACAGAT | 6.35
69 | CGTCAAAGTTCAATTAAGGTAACGTAAAGCACGC | 4.09
70 | CTCGAAAGGTCGTACTCAGGTGAGTATACCAAAC | 2.86
71 | CTCGAAAGGTCGATTGAGGTGAGTATACGGATAA | 1.66
72 | CTCGAAAGGTCGTGCTCAGGTGCGTATACCAAAC | 1.84
73 | ATCTCTAGGTAAGACTCAGTTCACTGAAGAACGC | 0.313
74 | CCTTACGCGTCACTGACAGGTTATAGCATTTGGA | 0.31
75 | TTACCAATGTGAAAGGTCGTTGATGCACGCCTTG | 4.36
76 | TAGCCTAGGTCATGCGGGCCAGAATAGTGTCGGC | 2.58
77 | CCTTACGAGTCACGAGGTTATAGCACGACGAGCG | 1.22
78 | AGAATGAGGTTATACGTAGAACAGGGAAGAAAGT | 2.2
79 | CCTGCTGGGCCATCAGGTCATTGATATCAACGTT | 0.432
80 | AGTCAAAGTTCACTAGCTAACGTAAGATTCAGCT | 5.29
